Test results from PubChem BioAssay.
Results filed as inconclusive are left out. Calls of active or inactive are those of the source. Unless noted, the rule behind the calls is not given here.

Assays:
[1] = growth inhibition of DIPG glioma cells, dose response, cell-based, JHH-DIPG-1, MIPE4.0, CellTiter-Glo, qHTS (AID 1347062; cut-off not given, nearly all actives have AC50 up to about 27 µM;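 for AC50: cells exposed to compound for two days before readout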); settings: JHH-DIPG-1 viability, CellTiter-Glo ATP luminescence
[2] = growth inhibition of DIPG glioma cells, dose response, cell-based, SU-DIPG-XIII, MIPE5.0, CellTiter-Glo, qHTS (AID 1347064; cut-off not given, nearly all actives have AC50 up to about 23 µM;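 for AC50: cells exposed to compound for 48 hours before the viability read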); settings: SU-DIPG-XIII viability, CellTiter-Glo ATP luminescence
[3] = viability loss in pontine glioma line – cell-based, SU-DIPG-XXV, MIPE5.0, CellTiter-Glo, qHTS, dose response (AID 1347065; cut-off not given, nearly all actives have AC50 up to about 26 µM;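 note: cells exposed to compound for 48 hours before ATP readout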); settings: CellTiter-Glo ATP luminescence
[4] = HepG2 cytotoxicity, primary screen, cytotoxicity control for P. falciparum antimalarial project, cell-based, ATP luminescence (AID 2303;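 active = inhibition above 50%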;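 note: 0% = DMSO wells and 100% = digitonin-killed cells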); settings: HepG2 viability, 24-48 h, at 10 µM, stronger effect = higher value
[5] = molecular target: L-lactate dehydrogenase (Plasmodium falciparum (isolate CDC / Honduras)) (UniProt Q27743); assay: PfLDH activity inhibition – cell lysate, 3D7 strain, counter-screen for P. falciparum growth inhibition project (AID 2304);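 note: 0% = vehicle and 100% = reference inhibitor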; settings: P. falciparum 3D7 crude extract, LDH APAD/NBT absorbance; at 2 µM; stronger effect = higher value
[6] = inhibition of 3D7 malaria parasite growth – strain 3D7 (AID 2306);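 note: 0% = DMSO wells and 100% = chloroquine plus artemisinin control wells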; settings: P. falciparum 3D7 erythrocytic growth, LDH absorbance, 72 h; at 2 µM; stronger effect = higher value
[7] = inhibitors of Cryptococcus chitosan production, flow cytometry, Cibacron Brilliant Red staining (AID 1347148); settings: Cryptococcus neoformans chitosan, stronger effect = lower value; at 10 µM unless noted;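 note: compound exposure lasted three days at 37 degrees C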
[8] = enhancers of SMN2 over SMN1 splicing, cell-based, SMN2/SMN1 luciferase reporters (AID 1598); settings: SMN2 vs SMN1 luciferase splicing reporter cells, at 10 µM; SMN1 luciferase ratio: measured here: SMN1 luciferase reporter average; SMN2 luciferase ratio: measured here: SMN2 luciferase reporter average, stronger effect = higher value; SMN2/SMN1 luciferase ratio: stronger effect = higher value
[9] = protection against mutant huntingtin cytotoxicity, PC12 cells, LDH release (AID 1610); settings: PC12 mutant huntingtin toxicity, final LDH at 4 uM, stronger effect = lower value

Chain of L-lactate dehydrogenase (Plasmodium falciparum (isolate CDC / Honduras)) (Q27743 whole entry, looked up): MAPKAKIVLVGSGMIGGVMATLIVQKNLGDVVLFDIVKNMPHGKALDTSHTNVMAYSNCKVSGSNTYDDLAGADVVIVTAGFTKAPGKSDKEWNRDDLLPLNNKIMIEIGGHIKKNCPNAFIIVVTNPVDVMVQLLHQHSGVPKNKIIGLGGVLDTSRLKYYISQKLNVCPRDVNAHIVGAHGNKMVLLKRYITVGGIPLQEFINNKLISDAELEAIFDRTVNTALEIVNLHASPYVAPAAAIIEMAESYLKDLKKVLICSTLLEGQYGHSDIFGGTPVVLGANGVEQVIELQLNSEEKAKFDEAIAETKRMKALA

Question: For COc1ccc2c(c1OC)CN1CCc3cc4c(cc3C1C2)OCO4 (configuration not stated), which AC50 [1] is on record?
Answer: The AC50 was 14800 nM (active).

Question: For CN(C)CCc1ccc(O)cc1, which outcome [1] is on record?
Answer: The outcome was “inactive”.

Question: For COc1cccc2c1C(=O)c1c(O)c3c(c(O)c1C2=O)C[C@@](O)(C(=O)CO)CC3OC1CC(N2CCOC(OC)C2)C(O)C(C)O1 (some centres not stated), which AC50 [2] is on record?
Answer: Its AC50 is 7.42 nM (active).

Question: And the AC50 [3]?
Answer: Its AC50 is 23.5 nM (active).

Question: Which inhibition [4] does the source give for C=C[C@H]1CN2CC[C@H]1C[C@H]2[C@H](O)c1ccnc2ccccc12 here?
Answer: Its inhibition is 9% (inactive).

Question: And the inhibition [5]?
Answer: The inhibition was 2% (inactive).

Question: What about the growth inhibition [6] of the same molecule?
Answer: The growth inhibition was 100% (active).

Question: What does the source list for CC(C)CC(N(C)C)C1(c2ccc(Cl)cc2)CCC1 (configuration not stated)?
Answer: outcome [1]: inactive; outcome [3]: inactive

Question: For COc1ccc(C[C@H]2NC[C@H](O)[C@H]2OC(C)=O)cc1, which inhibition [4] is on record?
Answer: Its inhibition is 39% (inactive).

Question: What about the inhibition [5] of the same molecule?
Answer: The inhibition was 6% (inactive).

Question: And the growth inhibition [6]?
Answer: Its growth inhibition is 100% (active).

Question: And the fold fluorescence [7]?
Answer: The fold fluorescence was 11.2 [at 188.5 µM] (inactive).

Question: For C=C[C@H]1CN2CC[C@H]1C[C@@H]2[C@@H](O)c1ccnc2ccccc12, which inhibition [4] is on record?
Answer: Its inhibition is -7% (inactive).

Question: And the inhibition [5]?
Answer: Its inhibition is 3% (inactive).

Question: What about the growth inhibition [6] of the same molecule?
Answer: Its growth inhibition is 101% (active).

Question: For O=C1CC[C@@]2(O)[C@H]3Cc4ccc(O)c5c4[C@@]2(CCN3CC2CC2)[C@H]1O5, which outcome [2] is on record?
Answer: The outcome was “inactive”.

Question: And the outcome [3]?
Answer: The outcome was “inactive”.

Question: For CC[C@@]1(O)C(=O)OCc2c1cc1n(c2=O)Cc2cc3ccccc3nc2-1, which SMN1 luciferase ratio [8] is on record?
Answer: The SMN1 luciferase ratio was 0.16.

Question: What about the SMN2/SMN1 luciferase ratio [8] of the same molecule?
Answer: The SMN2/SMN1 luciferase ratio was 1.74 (active).

Question: And the SMN2 luciferase ratio [8]?
Answer: The SMN2 luciferase ratio was 0.26.

Question: And the fold fluorescence [7]?
Answer: The fold fluorescence was 6.75 [at 143.5 µM] (inactive).

Question: For CC[C@H]1CN2CC[C@H]1C[C@@H]2[C@@H](O)c1ccnc2ccc(OC)cc12, which inhibition [4] is on record?
Answer: The inhibition was -3% (inactive).

Question: And the inhibition [5]?
Answer: Its inhibition is 1% (inactive).

Question: And the growth inhibition [6]?
Answer: Its growth inhibition is 100% (active).

Question: What does the source list for O=c1c2ccccc2[se]n1-c1ccccc1?
Answer: normalised LDH release [9]: 0.64; fold fluorescence [7]: 9.59 [at 182.4 µM] (inactive)
